The source of these data is PubChem BioAssay AID1347426 (Functional Genomics Laboratory (NCATS/FGL), 2020).

In all, about 31,000 sequences went through this assay and about 1,400 (4.5%) were called active. This is one part of a sample in which actives are shown more often than they occur.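 The calls were made as follows: active = median seed-adjusted z-score above 1 or below -1; inactive = the rest.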

The experiment is described as follows: Novel Modifiers of Survival Motor Neuron (SMN) Protein: Gene Identification via Genome-wide siRNA Screen. Conditions: HEK293T SMN2-luciferase reporter, siRNA knockdown, 72 h; actives lie on both sides. The source says:
Spinal muscular atrophy (SMA) is the most common neuromuscular autosomal recessive disorder and one of the leading genetic causes of infant death. SMA results from mutations inducing loss of function or deletion in the survival of motor neuron-1 gene (SMN1), leading to deficiency of the survival motor neuron (SMN) protein. Although a second nearly identical gene, SMN2, is retained in humans, its expression primarily produces an aberrantly spliced isoform that is largely unstable and quickly degraded. We performed a genome-wide RNAi screen using a cell-based reporter assay to identify genes and pathways that modulate SMN protein stability. The screen identified over 200 genes that led to the greatest increase or decrease in luciferase expression.
Using HEK293T cells stably expressing a luciferase reporter that combines the promoter and splicing based cassettes in tandem with the major portion of the native SMN2 cDNA with luciferase, we performed a genome-wide RNAi screen to identify modulators of SMN protein levels. Luciferase is expressed when full-length SMN protein is generated with luminescence signal proportional to SMN protein levels. Our luciferase-based reporter assay was used to screen Ambion Silencer Select Human Druggable Genome siRNA library (10418 genes, 3 unique siRNAs per gene) using lipid-based reverse transfection.
Briefly, 1 pmol of each siRNA was spotted to a well of a 384-well plate (Corning, Corning, NY) and 20 microL of serum-free DMEM containing […] of Lipofectamine RNAiMax (Life Technologies, Carlsbad, CA) was then added to each well. Transfected cells were maintained at 37 degrees C in 5% CO2 for 72 hours, 20 microL of ONE-Glo Reagent (Promega) was added to wells for luciferase quantification. Raw luminescence reads were normalized to Ambion(R) Silencer(R) Negative Control #2 siRNA, then log10 transformed. A robust statistical measure of median absolute deviation (MAD) to standardize siRNA activities from each screen. Common Seed Analysis was used to help prioritize clean hits as opposed to those appearing to arise from seed based off-target effects. Candidate modulators were defined as the genes having a MAD score greater than 1.0 or less than -1.0.
For the sequence CCGUCACUGAAGUCAAUAATT against CACNA1F, the median seed-adjusted z-score was 0.22 (inactive). The same measure for GAAUAUUCUCGAUUUAAUATT against PPP1R3D: 0 (inactive); for AUCCGAUGGUGGUUACUGATT against MCOLN1: -0.522 (inactive); for GCAGCACGAAGGAUACUGATT against ABCA4: -1.09 (active).

For CGCCGACUCUAUUCAUGCATT against RAB22A, the median seed-adjusted z-score was 0.321 (inactive). On to CGUGGACCACUAUCCCAUUTT against RNF123, for which the median seed-adjusted z-score was 0 (inactive). The same measure for GCAGGAUGAUCUCAAGUAUTT against MOBKL2B: -0.613 (inactive). The same measure for GAGCUGUAUUUCUAUGUCATT against PLXNA3: 0.255 (inactive).

With GAUUGAUGGGUGUAAGAAATT against SMS, the median seed-adjusted z-score is 0.186 (inactive).

Turning to CGUUCGGUCUGACGCAGUATT against LRP5, the median seed-adjusted z-score is -1 (active).

In the case of CCCUCUCAGUACUACGCUATT against ZMYND10, the median seed-adjusted z-score is 0.255 (inactive).

Regarding GCACAGACCUGGUGUGGAATT against NECAB2, the median seed-adjusted z-score is -0.286 (inactive). Next, GCUCUGAGGGAGUAUCGAATT against TROVE2: 0.399 (inactive); GGACGUGACUUACAUAGUUTT against PRLR: 0.394 (inactive); CGCACACGUAGAGACCUUATT against PNN: 1.29 (active). The same measure for GUAUGUCGGGUAUACCGUUTT against RAD54L2: -0.0646 (inactive); for ACAUCUGCCUGAUCUCAUATT against INDO: 0.0511 (inactive); for GAAAUCUUCUUACGAAAAATT against XPO7: 0.546 (inactive).

Regarding GUGCAUCUCUUGACAAUUUTT against LIPI, the median seed-adjusted z-score was 0.65 (inactive).

In the case of CCAUCGGAAUCUUGACGAATT against MX1, the median seed-adjusted z-score is -1.49 (active).

CCAGCUCCUUUAUCAAGCATT against RAD51: the median seed-adjusted z-score is 0.594 (inactive). Next, UCACGUAGAGUCAUAUUUATT against HNRPA1P4: -0.906 (inactive); GAUGAUUACCAGGAACGAATT against CAPRIN1: 1.36 (active).

With UCAAGCAUGUGGUCCUGUATT against AIP, the median seed-adjusted z-score is 0.529 (inactive). For the sequence GGACUGAUUGGACUCCCAUTT against TNFRSF11A, the median seed-adjusted z-score is -0.0833 (inactive). Next, GCCUCCUACUACUUCCGUUTT against SLC6A8: -0.0673 (inactive).

Turning to GGAUGGAGACUACGAGUUUTT against STK4, the median seed-adjusted z-score was 0.652 (inactive). The same measure for GGACUGCACUACUCCAUGATT against ADAMTS2: -0.338 (inactive). The same measure for UCAGCUUCAGCUUAACUGATT against TUBA1B: 0.0888 (inactive).

In the case of GGAAUAGAACAAUUGAAAATT against ZDHHC3, the median seed-adjusted z-score is 0.229 (inactive).

In the case of GAGUUCCUCUGGUCACUAUTT against TTC18, the median seed-adjusted z-score was -1.15 (active). The same measure for GAGGUUUUCCAGACGGUGATT against EHD3: 0.569 (inactive); for CCUUCAUAGUCAACAGCAATT against MGC16703: 0.55 (inactive). Consider CCUAUACUGUGGGCUAUAATT against STARD4, for which the median seed-adjusted z-score was 0.173 (inactive).

Regarding CAGCAGACGUAAAAAUUCATT against MSX2, the median seed-adjusted z-score was -0.406 (inactive). The same measure for CCCUUAAUAGAGAGAGUUATT against AADAT: 0.0891 (inactive); for GCUCGUAGUUGGGAUAACATT against FRAP1: -1.02 (active); for CGAAUCAUUUGGGAAUUGATT against IDH1: 0.421 (inactive).

Regarding CUACUACUUUAAUCCCUAATT against FDFT1, the median seed-adjusted z-score is -0.143 (inactive).

Consider AGGGAACAAGUUUACCAAATT against GTF2IRD1, for which the median seed-adjusted z-score was -0.282 (inactive). With GCCUUUCAUCAGAUCUUCUTT against DBX1, the median seed-adjusted z-score was 0.0137 (inactive).

On to GGUUUGUCCCUUCGCUAUATT against LRRTM3, for which the median seed-adjusted z-score is -0.0808 (inactive). Next, GCAUCCGUGGAAAUGGUUATT against ASNS: -1.1 (active); AAUUCGAGCUGGUGCCAUCTT against MYCL1: 0.0658 (inactive); GGAGUGAUGAUAACGAGGATT against LATS1: 0 (inactive). CAACAAUCCUAUAAUUCCATT against UBE2Q2: the median seed-adjusted z-score is 0.146 (inactive). Next, GCACCAGCCUUAACCCUCATT against RAB1B: 1.55 (active); GGUCCGCAAAGGCUUCUGATT against VWA1: 0.289 (inactive); GAGACUUUCUACAAUACUATT against EIF4A2: 0 (inactive). Next, GGAAUUCGAGGAUUAUGCATT against HIAT1: -0.0612 (inactive); GCAGUUCGGCAGUAUCUGUTT against PSMD6: -1.03 (active); GCGAGAGUCUGCAUAGGUATT against GRIN2D: -0.135 (inactive). CAGGUUAUCGUGUGAAGGATT against TNFRSF14: the median seed-adjusted z-score was 0 (inactive). The same measure for GCCUGUUCGAAAGCGCAAATT against UBR4: 0.602 (inactive); for GGACAUUGAUUAUAUUGGATT against GALC: 0 (inactive); for CGUGUAUUCUUUCACUAAUTT against MFSD1: -0.0833 (inactive). Next, CAGUCUACAGCUUCAACAATT against ZNF207: -3.1 (active); AGAUUAUCAUAUUGGGUGATT against RAB7B: 0 (inactive). The same measure for CACCCUAAUGGAUACAGCUTT against NTSR2: -0.125 (inactive). As for CAAGAUCAAGAGUUCCUGATT against CYP2B6, the median seed-adjusted z-score is 0.454 (inactive). As to CUUAAGAUCCCACACCUCATT against SLC39A4, the median seed-adjusted z-score was 0.0304 (inactive).

On to CAGAAUCAGCUGGAAGAAATT against BAIAP2, for which the median seed-adjusted z-score is -0.0497 (inactive). Next, GCACAGAUGAAGCCCGCUUTT against ARL11: 1 (active). The same measure for GCACUAUCCAGUUUGUGGATT against TUBA3E: -0.35 (inactive). Next, CACCAUUGCAAACCAAAUATT against KCNQ5: 0.0191 (inactive). With GAGUCACAUUUGAGGUUCATT against CSF2RA, the median seed-adjusted z-score was -0.227 (inactive). As for CAUCGUCUCUGCUGACAAATT against TUBAL3, the median seed-adjusted z-score was 1.05 (active).

Take AGAGGAAGAUAGAUUUUCUTT against PFDN5: the median seed-adjusted z-score is 0.562 (inactive).

Consider GAACAUCUCUUGUGGUAUUTT against SLC22A16, for which the median seed-adjusted z-score is 0.0878 (inactive).
